# Results: PubChem BioAssay AID770 (SRMLSC, 2007)
# Screen size: about 3,300 compounds; fewer than 10 were called active.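 How the source made its calls: active means growth inhibition above 90% in viable cell count at a single dose; inactive means growth inhibition below 90%.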 Not all results are given here.
# Experiment: HT29 colon tumor cell growth inhibition, primary screen, imaging, high content imaging, 24 h, CellTiter-Glo (AID 770);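 on condensed nuclei: share of cells whose nuclear area falls below control median minus 1.5 SD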
# Conditions: HT29 cell number by imaging, at 10 µM, stronger effect = higher value; for condensed nuclei: measured here: percent cells with condensed nuclei
# [1] = measured here: ATP CellTiter-Glo viability
Compound,growth inhibition,growth inhibition [1] [%],condensed nuclei [%]
COc1ccc(C(=O)OC(C)CN2CCN(C)CC2)cc1OC (centres undefined),28.2% (inactive),1.58,5.84
Cc1cc(N2C(=O)C(=O)/C(=C(/O)c3ccccc3)C2c2cccs2)no1 (centres undefined),-3.8% (inactive),-3.1,2.92
N#CC(C(=O)NC1CC1)c1nc2ccccc2nc1N1CCN(C/C=C/c2ccccc2)CC1 (centres undefined),-33.2% (inactive),-7.38,1.95
CCOC(=O)CC1=NC(=O)CS1,7.12% (inactive),1.44,1.37
O=C1CC(C(=O)O)c2ccccc2N1 (centres undefined),10.3% (inactive),0.11,2.67
Cc1[nH]c(=O)[nH]c(=O)c1S(=O)(=O)N1CCCC1,7.67% (inactive),-13.2,3.07
Cc1nc2sc(C#N)c(N)c2c2c1CCCC2,-26.7% (inactive),-6.54,1.98
CCOc1ccc2c(C)nc(NC3=NC(C)(C)C=C(C)N3)nc2c1,18.5% (inactive),16.6,3.47
CC1CCN(c2[nH]c(=S)c(C#N)c3c2CCCC3)CC1,2.28% (inactive),-10.9,1.9
N#CC1=C2SCC(O)(c3ccccc3)N2C(=O)CC1c1ccccc1 (centres undefined),90.7% (active),28.5,46
COc1ccc(C2NC(=O)NC(O)(C(F)(F)F)C2C(=O)c2ccc(F)cc2)cc1 (centres undefined),-33.6% (inactive),0.76,2.45
CCOP(=O)(c1ccccc1)C1(C#N)CCCC1 (centres undefined),-30.7% (inactive),-12.2,4.43
CCC(NC(=O)Nn1cnnc1)(C(F)(F)F)C(F)(F)F,3.51% (inactive),-0.07,2.8
C=CCOc1ccc(C2/C(=C(\O)c3ccc(F)cc3)C(=O)C(=O)N2CCCN(C)C)cc1 (centres undefined),12.6% (inactive),-2.77,0.82
Cn1c(=O)c2c3c(sc2n2c(SCC(N)=O)nnc12)CC(C(C)(C)C)CC3 (centres undefined),-4.56% (inactive),-15.8,3.87
COC(=O)c1ccc(C2/C(=C(/O)c3ccc(OC)cc3)C(=O)C(=O)N2Cc2ccco2)cc1 (centres undefined),26.5% (inactive),-0.21,4.2
CCCCSc1nnc(-c2ccc(NC(C)=O)cc2)n1C,14.5% (inactive),6.32,2.33

Compound,growth inhibition,growth inhibition [1] [%],condensed nuclei [%]
CCc1cc(=O)oc2c(CN3CCN(C)CC3)c(O)c(Cl)cc12,52.2% (inactive),-8.76,4.11
O=C(OCCCN1CCCC1)C1(c2ccccc2)CCCC1,3.8% (inactive),4.75,5.7
CC(C)c1cc(NCCCN2CCOCC2)n2c(nc3ccccc32)c1C#N,-4.17% (inactive),-7.5,5.23
O=C(O)c1c[nH]c2ccc(S(=O)(=O)N3CCOCC3)cc12,-36.6% (inactive),-2.36,1.85
CC(C)c1ccc(O)c(N)c1,-26.1% (inactive),2.95,5.48
C=CCN=C(C)C1=C(O)CCC1=O,-21.7% (inactive),-5.99,1.55
O=C1C2ON(c3ccccc3)C(c3cccnc3)C2C(=O)N1Cc1ccccc1 (centres undefined),13.7% (inactive),-16.2,2.97
CCOC(=O)NC(O)C(=O)c1cccs1 (centres undefined),-55.2% (inactive),-7.3,1.51
O=S(=O)(c1cccc2nsnc12)N1CCN(C/C=C/c2ccccc2)CC1,-27% (inactive),4.18,4.32
Cc1ccc(N(CN2C(=O)NC(C)(C)C2=O)CN2C(=O)NC(C)(C)C2=O)cc1,24.1% (inactive),-7.36,3.39
Cc1c(OCc2ccccc2)c(=O)ccn1Cc1ccccc1,-0.34% (inactive),-10.9,1.99
COc1ccc(OC)c(N=C(C)C2=C(O)COC2=O)c1,23.1% (inactive),7.81,1.86
O=C(c1cccc2ccccc12)N1CCC(N2CCN(c3ccccc3)CC2)CC1,-27.1% (inactive),-18.2,3.56
CN(C)CCCN(CCCNC(=O)/C=N/O)Cc1ccccc1,-11.9% (inactive),-9.76,2.84
c1ccc2c(c1)NC(c1ccncc1)n1c-2nc2ccccc21 (centres undefined),16.4% (inactive),-9.59,3.13
CC1CCc2cc(F)cc3c(O)c(C(=O)NCC4CCCO4)c(=O)n1c23 (centres undefined),12.1% (inactive),11.9,2.11
